The target of the first assay is CD86. The assay can be described thus: pooled miR-30 sensor sort-seq; sequence = guide strand. To be noted: shRNA.
Sequence TATTGCTCGTAACATCAGGGAA gave a sensor-assay potency score (higher = more potent) of -0.935. Same read-out and setting: the value for TAACCGTGTATAGATGAGCAGG was -0.921; that for TTCTGTGACATTATCTTGAGAT was 0.246; that for TACTATTTCAGGTTGACTGAAG was -0.445.

With TTTATGTACACATTTTCTGTTA, the sensor-assay potency score (higher = more potent) was -0.664.

Sequence TTTTCTCTTTTCTTGGTCTGTT came in with a sensor-assay potency score (higher = more potent) of -0.104. Still for that read-out and setting: with AACACTGTCAAATTTCTCTTTG the figure was -0.375; with TATACTTGGAATGAACACTGTC, 1.09.

Turning to ATTGAAATAAGCTTGAATCTTC, the sensor-assay potency score (higher = more potent) came out at 0.247. Consider TAGCAAGCACTGACAGTTCAGA, for which the sensor-assay potency score (higher = more potent) was -0.996. TCTTGGTCTGTTCACTCTCTTC showed a sensor-assay potency score (higher = more potent) of -1.55. Same read-out and setting: the value for ATTATCTTGAGATTTCTGCATA was -0.445.

A further assay concerns the target CD8B. The assay is described as above. The note with it: shRNA.
For TACATTTGGTTCCACAAGGGGG, the sensor-assay potency score (higher = more potent) was -0.791. Still for that read-out and setting: with TTCTCCAGTGGATGTAATCTTA the figure was -0.513.

As to TTGGTTTGCACCTTTATGTATG, the sensor-assay potency score (higher = more potent) is -1.15. The same measure, in the same setting: with TATTGCTGTAGTATCCATGCAG the figure was 0.681; with TTGAGGGTGGACTTCTTGGTGG, -0.918; with TGTACAACTAAGACATTTGTAT, 0.113. Same read-out and setting: with TATTTGTACAACTAAGACATTT the figure was -1.4; with TTATTTGTACAACTAAGACATT, -1.21; with TATGTATGCAGGGGTCTGCTGG, -1.19.

For TTGCATCCCGAAACACAGCTAT, the sensor-assay potency score (higher = more potent) is -0.634.

On to TATCTTCTCCTGTTCCACCTCT, for which the sensor-assay potency score (higher = more potent) is 0.0744. On the same count and under the same terms, the value for TACTGAGGGAGATTTTAGCCTC was -0.613. The sequence TTTTTCCACATCGTGCTCGTTA had a sensor-assay potency score (higher = more potent) of -0.473. In the case of AACACAGCTATCTTCTCCTGTT, the sensor-assay potency score (higher = more potent) is -0.341. Sequence AAACACAGCTATCTTCTCCTGT returned a sensor-assay potency score (higher = more potent) of 0.733.

TAATCTTAGTTGTTTCATGAAA registered a sensor-assay potency score (higher = more potent) of -1.22. Still for that read-out and setting: the value for TAACCGGCACACTCTCTTCTTG was -0.762; that for TTTAGCCTCGCAGGACAGCATC was -1.65.

On to AAGGAAATCAACCACACTCAGC, for which the sensor-assay potency score (higher = more potent) is -1.28.

The next assay has as its target CDC23. The assay is described as above. The note with it: shRNA.
For TATATTTGATGTAACACTGGGC, the sensor-assay potency score (higher = more potent) worked out at 0.351.

Take TATAGCTAACAATATAGCCATC: the sensor-assay potency score (higher = more potent) is -1.75. Still for that read-out and setting: the value for TCTATCAACTGCAACTCTGTGT was 0.16; that for TATAATCCTATCTCCTTGCTTG was 0.291. On the same count and under the same terms, the value for TAAATGCACAACACTTTTGTGC was -0.535. The same measure, in the same setting: with TAGTTGATTGAGTTTCTCGTAA the figure was -0.361; with TTGAGTGGAGAAACTCTGCGTG, 0.52; with TAAGAATCAAACATCATTCTGG, 0.585.

Regarding TTTGTGCACAAGTTGAAGCTTC, the sensor-assay potency score (higher = more potent) is -0.382.

The values are drawn from the OligoGym collection.
Also: reference of the scale not given here.
